Measurements published in PubChem BioAssay (NCATS).
Where “and” joins values, the source holds several entries; their conditions need not be identical. Identical values can stand only once. Inconclusive results are not listed. Calls of active or inactive are those of the source. The call rests on the fitted dose curve. Numbered stars: 1 amine (or outer) side, 2 acyl side, 3 side chain; on linkers, the order of the positions; unused ones are H or OH. Bridge positions count the residues as written; N and C are the ends. Square brackets hold non-standard residues; d marks the D form. Peptide text beside a SMILES is read from it. * marks the point of attachment. X6 = NC1=N[C@@H](O)C[C@H]([C@H](N[*:1])C(=O)[*:2])N1; ΔAla(Z-3-ureido) = NC(=O)N/C=C(\N)C(=O)O; β3hOrn = NCCC[C@H](N)CC(=O)*; Dap = NC[C@H](N)C(=O)O

Legend:
[1] = Primary qHTS for inhibitors of SARS-S pseudo-typed particle cell entry (AID 1479145); conditions: outcome: dose series up to 57.1 µM unless noted; further: nearly all actives have a fitted effect of over 45% in size; on activity change, negative = inhibition: on the % scale 0 is the no-effect control and ±100 the full control effect
[2] = Primary qHTS for Huh7 cytotoxicity: counterscreen for inhibitors of MERS-S pseudotyped particle cell entry (AID 1479147); conditions: outcome: dose series up to 57.1 µM unless noted; on activity change, negative = cytotoxicity: on the % scale 0 is the no-effect control and ±100 the full control effect
[3] = Primary qHTS for inhibitors of MERS-S pseudo-typed particle cell entry (AID 1479149); conditions: outcome: dose series up to 57.1 µM unless noted; further: nearly all actives have a fitted effect of over 60% in size
[4] = Primary qHTS for Vero E6 cytotoxicity: counterscreen for inhibitors of SARS-S pseudo-typed particle cell entry (AID 1479150); conditions: outcome: dose series up to 57.1 µM unless noted; on activity change, negative = cytotoxicity: on the % scale 0 is the no-effect control and ±100 the full control effect
[5] = Cytotoxicity counterscreen for inhibitors of SARS-CoV-2 cell entry (AID 1645845); conditions: outcome: dose series up to 57.1 µM unless noted; further: nearly all actives have a fitted effect of over 50% in size; on activity change, negative = cytotoxicity: on the % scale 0 is the no-effect control and ±100 the full control effect
Summary of the method: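 48 h compound treatment (after 1 h preincubation), HEK293-ACE2 cells, 37 C/5% CO2; ATP luminescence endpoint; normalized to cell wells and media blanks.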

[6] = Primary qHTS to identify inhibitors of SARS-CoV-2 cell entry (AID 1645846); conditions: SARS-CoV-2 pseudovirus cell entry assay, luminescence; activity change, negative = inhibition: at 57.1 µM (top of the series) unless noted; further: nearly all actives have a fitted effect of over 45% in size
Summary of the method: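 Inhibition of spike-mediated entry was scored in human ACE2-transfected Expi293F cells. Particles were MLV-pseudotyped with Wuhan-Hu-1 S carrying a 19-aa C-terminal deletion; signal was luciferase after two days, scaled between spike PP and fusion-protein-free PP.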

Cc1ncc(C[n+]2csc(CCOP(=O)(O)OP(=O)(O)O)c2C)c(N)n1
-1.65% [at 0.702 µM]: activity change, negative = inhibition [6]
inactive: outcome [1] inactive [at 0.573 µM] | outcome [2] inactive [at 0.573 µM] | outcome [3] inactive [at 0.573 µM] | activity change, negative = cytotoxicity [4] -14.9% [at 0.573 µM] | activity change, negative = cytotoxicity [5] 3.84% [at 0.702 µM]

N[C@H](Cc1ccccc1)C(=O)O
inactive: Potency [1] | Potency [2] | Potency [3] | Potency [4] | Potency [5]
-27.4% [at 27.1 µM]: activity change, negative = inhibition [6]

CC=CC1=C(C(=O)O)N2C(=O)[C@@H](NC(=O)[C@H](N)c3ccc(O)cc3)[C@H]2SC1
inactive: Potency [1] | Potency [2] | Potency [3] | Potency [4] | Potency [5] | Potency [6]

CC(C)(CO)[C@@H](O)C(=O)NCCC(=O)NCCSSCCNC(=O)CCNC(=O)[C@H](O)C(C)(C)CO
inactive: Potency [1] | Potency [2] | Potency [3] | Potency [4] | Potency [5]
-13.3%: activity change, negative = inhibition [6]

CC(Oc1ccccc1)C(=O)N[C@@H]1C(=O)N2[C@@H]1SC(C)(C)[C@@H]2C(=O)O (some centres not stated)
inactive: Potency [1] | Potency [2] | Potency [3] | Potency [4] | Potency [5]
-18.1%: activity change, negative = inhibition [6]

CCOc1ccc(Cc2cc([C@@]34OC[C@@](CO)(O3)[C@@H](O)[C@H](O)[C@H]4O)ccc2Cl)cc1
inactive: Potency [1] | Potency [2] | Potency [3] | Potency [4] | Potency [5]
-29.2%: activity change, negative = inhibition [6]

CCOC(=O)[C@H](CS)NCCN[C@@H](CS)C(=O)OCC
inactive: Potency [1] | Potency [2] | Potency [3] | Potency [4] | Potency [5] | Potency [6]

CCCCCCCCCCCCCCCCCCCCCCCCCCCCO
inactive: activity change, negative = inhibition [1] -10.7% [at 0.573 µM] | outcome [2] inactive [at 0.573 µM] | outcome [3] inactive [at 0.573 µM] | activity change, negative = cytotoxicity [4] 3.84% [at 0.573 µM] | outcome [5] inactive [at 0.702 µM] | outcome [6] inactive [at 0.702 µM]

O=[N+]([O-])O[C@@H]1CO[C@H]2[C@@H]1OC[C@@H]2O
inactive: Potency [1] | Potency [2] | Potency [3] | Potency [4] | Potency [5]
-29.2% [at 114 µM]: activity change, negative = inhibition [6]

NC(=O)c1nc(F)c[nH]c1=O
inactive: Potency [1] | Potency [2] | Potency [3] | Potency [4] | Potency [5]
-11.1% and -27.4%: activity change, negative = inhibition [6]

CS(=O)(=O)n1cc2c(n1)CN([C@H]1CO[C@H](c3cc(F)ccc3F)[C@@H](N)C1)C2
inactive: Potency [1] | Potency [2] | Potency [3] | Potency [4] | Potency [5]
-25.8%: activity change, negative = inhibition [6]

CCN(CC)CCOC(=O)c1cccnc1
-32.2%: activity change, negative = inhibition [6]
inactive: Potency [1] | Potency [2] | Potency [3] | Potency [4] | Potency [5]

O=C(O)c1cc(O)c2c(c1)[O][Bi][O]2
-27.2% [at 0.702 µM]: activity change, negative = inhibition [6]
inactive: activity change, negative = inhibition [1] -20% [at 0.573 µM] | activity change, negative = cytotoxicity [2] -1.24% [at 0.573 µM] | outcome [3] inactive [at 0.573 µM] | outcome [4] inactive [at 0.573 µM] | outcome [5] inactive [at 0.702 µM]

Cc1onc(-c2c(F)cccc2Cl)c1C(=O)N[C@@H]1C(=O)N2[C@@H]1SC(C)(C)[C@H]2C(=O)O
-29.1%: activity change, negative = inhibition [6]
inactive: Potency [1] | Potency [2] | Potency [3] | Potency [4] | Potency [5]

CC(C(=O)O)c1ccc(C2CCCCC2)c2ccccc12 (configuration not stated)
inactive: Potency [1] | Potency [2] | Potency [3] | Potency [4] | Potency [5]
-4.82%: activity change, negative = inhibition [6]

NCCC[C@H](N)CC(=O)N[C@H]1CNC(=O)[C@H]([C@H]2C[C@H](O)N=C(N)N2)NC(=O)/C(=C/NC(N)=O)NC(=O)[C@H](CO)NC(=O)[C@H](CO)NC1=O (β3hOrn-[Dap]SS[ΔAla(Z-3-ureido)][X6]; lactam 1-C)
inactive: Potency [1] | Potency [2] | Potency [3] | Potency [4] | Potency [5] | Potency [6]

CCCCC(=O)O
-20.8%: activity change, negative = inhibition [6]
inactive: Potency [1] | Potency [2] | Potency [3] | Potency [4] | Potency [5]

CC1(O)CCC(C(C)(C)O)CC1 (configuration not stated)
inactive: Potency [1] | Potency [2] | Potency [3] | Potency [4] | Potency [5] | Potency [6]

CC(=O)Nc1c(I)c(C(=O)O)c(I)c(N(C)C(C)=O)c1I
-20.3%: activity change, negative = inhibition [6]
inactive: Potency [1] | Potency [2] | Potency [3] | Potency [4] | Potency [5]

Nc1c(CC(=O)O)cccc1C(=O)c1ccccc1
inactive: Potency [1] | Potency [2] | Potency [3] | Potency [4] | Potency [5] | Potency [6]

CCC(=O)OCC(=O)[C@@]1(OC(=O)CC)[C@@H](C)C[C@H]2[C@@H]3CCC4=CC(=O)C=C[C@]4(C)[C@@]3(F)[C@@H](O)C[C@@]21C
inactive: Potency [1] | Potency [2] | Potency [3] | Potency [4] | Potency [5] | Potency [6]

COc1cccc(N2CCN(C3=Nc4c(F)cccc4[C@H](CC(=O)O)N3c3cc(C(F)(F)F)ccc3OC)CC2)c1
inactive: Potency [1] | Potency [2] | Potency [3] | Potency [4] | Potency [5] | Potency [6]
